This is an account of results in PubChem BioAssay (NCATS).

Sequence of Nicotinamide N-methyltransferase (Homo sapiens) (P40261 whole entry, looked up): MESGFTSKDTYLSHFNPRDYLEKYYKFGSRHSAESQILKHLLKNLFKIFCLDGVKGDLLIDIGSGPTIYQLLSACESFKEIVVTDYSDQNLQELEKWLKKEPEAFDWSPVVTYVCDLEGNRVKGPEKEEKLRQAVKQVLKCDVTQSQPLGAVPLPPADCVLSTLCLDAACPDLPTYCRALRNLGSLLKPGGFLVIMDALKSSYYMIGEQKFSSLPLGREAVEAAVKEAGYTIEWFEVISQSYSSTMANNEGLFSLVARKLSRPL

This experiment addresses Nicotinamide N-methyltransferase (Homo sapiens) (UniProt P40261). The experiment is described as follows: Confirmatory Screen for Target Class Profiling of Small Molecule Inhibitors of Methyltransferases (AID 1745852). Conditions: MTase-Glo luminescence, SAH detection, recombinant enzyme; measured here: NNMT max response; stronger effect = lower value.
On to `COc1ccc(CCN(C)CCCOc2nsc(-c3ccccc3)n2)cc1OC`, for which the activity was -34.1%.

On to `CCN(CC)CCCCCCNc1cc(OC)cc2c(C)ccnc12`, for which the activity was found to be 0.614%.

As to `CCOC(=O)c1cnc2ccc(-c3cncc(NS(=O)(=O)c4ccccc4)c3)cn12`, the activity was -25.7%.

Regarding `CCOC(=O)N1CCC(CN(Cc2ccc(Cl)cc2)Cc2ccc([N+](=O)[O-])s2)C1` (centres undefined), the activity was -5.08%.

On to `CC1(C)CCC(C)(C)c2cc(C#Cc3ccc(C(=O)O)cc3)ccc21`, for which the activity was -63%.

As to `O=C1Cc2c([nH]c3ccc(Br)cc23)-c2ncccc2N1`, the activity was -15.4%.

Take `CC(F)(F)CN1CCOc2c(nn(-c3ccccc3Cl)c2-c2ccc(Cl)cc2)C1=O`: the activity is -32.3%.

Take `C=C1C(=O)OC2/C=C(/C)C3=CC(=O)C(C)(CC(OC(=O)/C(C)=C/COC(C)=O)C12)O3` (centres undefined): the activity turned out to be 0.146%.

In the case of `CCn1c(-c2nonc2N)nc2c(C#CC(C)(C)O)ncc(OCC3CCCNC3)c21` (centres undefined), the activity is -28%.

With `CC(C)(O)c1ccc2c(c1)ncn2-c1cccc(-c2ccccc2C#N)c1`, the activity was -41.8%.

For the molecule `CC12CCC3C1C(c1c(cc(O)c(C(=O)c4ccccc4)c1O)O2)C3(C)C` (centres undefined), the activity was -25.6%.

As for `N#C/C(=C1\Nc2ccccc2S1)c1ccnc(NCCc2cccnc2)n1`, the activity was -43.4%.

Take `COc1ccccc1OCCNCC(O)CCOc1cccc2[nH]c3ccccc3c12` (centres undefined): the activity was -4.12%.

With `Cc1cn(CCN2CCN(c3ccccc3-c3cc(C#N)cc(C(=O)NCCCN4CCCC4)c3)CC2)c2ccccc12`, the activity was -4.29%.

Regarding `COc1cc2c(cc1OC)CN(C(=O)/C=C/c1c(-c3ccccc3)n(C)c3ncccc13)CC2`, the activity is -30.5%.

As for `N#Cc1cnc2c(Cl)cc(NCc3cn(CCN4CCCCCC4)nn3)cc2c1Nc1ccc(F)c(Cl)c1`, the activity was -26.2%.

In the case of `C=C1C(=O)O[C@@H]2/C=C(\CO)CC/C=C(/C=O)C[C@H](O)[C@@H]12`, the activity is 4.28%.

In the case of `C=C1C(=O)OC[C@@H]1C/C=C(\C)CC1CC(C)C(=O)O1` (some centres undefined), the activity is 0.776%.

For `C=C1C(=O)OC2C(OC(=O)C=C(C)C)C(C)=C3C(=O)C=C(C)C3C(O)C12` (centres undefined), the activity stood at 2.7%.

`CN1CCN(Cc2ccc(NC(=O)Cc3ccc(Oc4cc(NC(=O)C5CC5)ncn4)cc3)cc2C(F)(F)F)CC1`: the activity is -29.5%.

Consider `COc1ccc(N(C(=O)Nc2c(C)cccc2C)c2cc(Nc3ccc(N4CCN(C)CC4)cc3)ncn2)c(OC)c1`, for which the activity is -36.9%.

For the molecule `O=C(NCCCc1ccccc1)c1cccc(-c2cc(O)c3ncccc3c2)c1`, the activity is -28.1%.

With `CC(C)(C)c1ccc(C(=O)Nc2cc(Cl)c(Br)cc2C(=O)O)cc1`, the activity is -40.5%.

In the case of `CN(C)[C@@H]1CCc2[nH]c3ccc(NC(=O)c4ccc(F)cc4)cc3c2C1`, the activity came to 0.33%.

Turning to `O=C1NC(=O)C(c2cnc3ccccn23)=C1c1cn2c3c(cc(F)cc13)CN(C(=O)N1CCCCC1)CC2`, the activity was -51.2%.

As for `C=C1C(=O)OC2CC(C)C(CCC(C)O)=CCC12` (centres undefined), the activity is -3.12%.

For `CC(=O)OC/C(=C/C(=O)O)CC[C@@H]1C(C=O)=CC[C@@H]2C(C)(C)CCC[C@@]12C`, the activity is -14%.

In the case of `C=C1C(=O)O[C@@H]2C3=C(C)CCC[C@]3(C)CC[C@@]12O`, the activity is -7.46%.

`Cc1nnc(C[C@@H]2C=C(c3ccc(Cl)cc3)c3ccccc3-n3c(C)nnc32)o1`: the activity was -21%.

Turning to `C=C1C(=O)OC2/C=C(\C)CC/C=C(\C=O)C(OC)C(OC(=O)C(C)CC)C12` (centres undefined), the activity was -2.69%.

For `COc1cccc(-c2cn(-c3ccc(CCN4CCC(O)CC4)cc3)c3ncnc(N)c23)c1`, the activity is -80.6%.

For `CCCCNc1ncc(C(=O)NCc2ccc(-n3ccnc3)cc2)c(NC2CCC(O)CC2)n1` (centres undefined), the activity is -47.3%.

`Cc1cc2c(N3CCCC3)nc(N3CCCC3)nc2n1C`: the activity is -27.1%.

Consider `CCCSc1nc(N[C@@H]2C[C@H]2c2ccc(F)c(F)c2)c2nnn([C@@H]3C[C@H](OCCO)[C@@H](O)[C@H]3O)c2n1`, for which the activity is -50.5%.

For `CN(C)CC1CCn2c(c(C3=C(c4cn(C)c5ccccc45)C(=O)NC3=O)c3ccccc32)C1` (centres undefined), the activity was -44.5%.

`COc1cc2c(cc1-c1c(C)noc1C)ncc1[nH]c(=O)n(C(C)c3ccccn3)c12` (centres undefined): the activity is -29.4%.

In the case of `Cc1sc2c(c1C)C(c1ccc(Cl)cc1)=N[C@H](CC(=O)NCCCCNC(=O)COc1cccc3c1C(=O)N([C@H]1CCC(=O)NC1=O)C3=O)c1nnc(C)n1-2`, the activity was -57.3%.

Consider `C=C1C(OC2OC(CO)C(O)C(O)C2O)CC2C(C)(C)C(O)CCC2(C)C1CC/C(C)=C\COC(=O)CC(=O)O` (centres undefined), for which the activity turned out to be 0%.

Turning to `C=C1C(=O)OC2C1CCC1(C)C(O)CC=C(C)C21` (centres undefined), the activity was -3.54%.
